Screening data as filed in PubChem BioAssay.
This is one part of a sample in which hits are shown more often than they occur.
PDI inh – inhibitors of human PDI, primary screen, biochemical, turbidity, single point, plate reader | inhibition, % at 10 µM | Protein disulfide-isomerase (Homo sapiens), P07237 | PDI insulin aggregation turbidity, A650, 90 min | 0.052% of 350,000 active;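 active = mean inhibition across replicates of 30% or more, whatever share of single replicates reach that level; inconclusive = mean inhibition below 30% while every single replicate reaches 30%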
HDAC3 inh – HDAC3 deacetylase inhibitors, primary screen, biochemical, fluorescence, cell-free homogeneous | 0.15% of 320,000 active | Histone deacetylase 3 (Homo sapiens), O15379 | inhibition, % at 8.3 µM | AID 2718, 2010 | recombinant HDAC3, fluorogenic peptide/trypsin coupled; in the data active = inhibition above about 26%, passing the limit was not always enough; inconclusive = no clear call, values can overlap the other calls
ERp5 block – inhibitors of ERp5-driven insulin aggregation, primary screen, biochemical, turbidity, absorbance 650 nm, single point; Protein disulfide-isomerase A6 (Homo sapiens), Q15084; 90 min; inhibition, % at 9.99 µM; 0.05% of 350,000 active; AID 651711, 2012;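 active = mean replicate inhibition above about 25%, with every replicate also reaching it, limit read from the data, passing the limit was not always enough; inconclusive = only one of those two criteria met; inactive = neither criterion met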
SIRT5 block – SIRT5 desuccinylase inhibitors, primary screen, biochemical, fluorescence imaging, single point, set 5; NAD-dependent protein deacylase sirtuin-5, mitochondrial (Homo sapiens), Q9NXA8; Purified SirT5, succinyl-peptide AMC, trypsin-coupled fluorescence; inhibition, % at 15 µM; 1.1% of 330,000 active; in the data active = inhibition above about 15%; inconclusive = no clear call, values can overlap the other calls
ERAP1 HTS inh – human ERAP1 aminopeptidase inhibitors, primary screen, biochemical, single point, plate reader | recombinant ERAP1, Leu-AMC fluorescence, 60 min | inhibition, % at 10.7 µM | 0.15% of 340,000 active | Endoplasmic reticulum aminopeptidase 1 (Homo sapiens), Q9NZ08;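 active = mean replicate inhibition of at least 30%, or all replicates individually reaching that 30% level; inactive = mean below 30% and not every replicate reaching it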
Target sequence (Q9NZ08 whole entry, looked up): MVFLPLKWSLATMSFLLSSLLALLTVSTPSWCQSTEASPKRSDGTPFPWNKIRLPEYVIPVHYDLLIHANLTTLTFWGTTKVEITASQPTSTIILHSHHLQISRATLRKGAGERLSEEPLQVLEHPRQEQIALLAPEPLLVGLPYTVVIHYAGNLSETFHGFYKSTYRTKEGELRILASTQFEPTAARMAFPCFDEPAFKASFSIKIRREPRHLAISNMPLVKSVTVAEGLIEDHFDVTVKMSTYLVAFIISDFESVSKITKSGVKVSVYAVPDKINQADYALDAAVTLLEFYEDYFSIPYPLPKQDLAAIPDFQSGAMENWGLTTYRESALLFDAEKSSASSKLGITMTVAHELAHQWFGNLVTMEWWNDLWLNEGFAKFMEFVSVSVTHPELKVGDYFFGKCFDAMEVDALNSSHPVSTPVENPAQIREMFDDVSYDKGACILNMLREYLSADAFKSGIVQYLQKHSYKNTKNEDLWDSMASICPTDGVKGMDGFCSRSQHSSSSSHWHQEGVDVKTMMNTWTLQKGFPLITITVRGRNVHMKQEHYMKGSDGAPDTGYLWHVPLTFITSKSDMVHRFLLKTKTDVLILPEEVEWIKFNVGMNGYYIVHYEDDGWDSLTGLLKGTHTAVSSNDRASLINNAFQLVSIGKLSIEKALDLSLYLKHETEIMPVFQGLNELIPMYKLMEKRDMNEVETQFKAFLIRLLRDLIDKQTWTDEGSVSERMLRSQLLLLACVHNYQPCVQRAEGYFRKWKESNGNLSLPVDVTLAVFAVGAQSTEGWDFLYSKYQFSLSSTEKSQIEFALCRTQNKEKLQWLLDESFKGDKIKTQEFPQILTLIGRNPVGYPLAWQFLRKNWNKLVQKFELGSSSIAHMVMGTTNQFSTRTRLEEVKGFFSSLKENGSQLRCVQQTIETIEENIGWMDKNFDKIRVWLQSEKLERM
A number is an active result; – = inactive; ? = inconclusive; · = not tested or not shown.

SMILES	PDI inh	HDAC3 inh	ERp5 block	SIRT5 block	ERAP1 HTS inh
CN(C(=O)c1cccc(NC(=O)Cc2ccc(NC(=O)C3CCN(C(=O)C4CCC4)CC3)cc2)c1)C1CCCCC1	–	·	–	–	–
C[C@@H]1CN([C@H](C)CO)C(=O)Cc2cc(NS(=O)(=O)c3cccs3)ccc2O[C@@H]1CN(C)S(=O)(=O)c1ccc(F)cc1	·	·	–	–	–
C[C@@H]1CN([C@H](C)CO)C(=O)c2cc(C3=CCCC3)cnc2O[C@@H]1CN(C)C	·	·	–	–	–
CCC(=O)Nc1ccc2c(c1)OC[C@@H](C)N(Cc1ccccn1)C[C@@H](C)[C@@H](OC)CN(C)C2=O	·	·	–	15.5	–
C[C@H](CO)N1C[C@H](C)[C@@H](CN(C)Cc2ccc(Cl)c(Cl)c2)Oc2ccc(NS(=O)(=O)c3ccc(Cl)cc3)cc2CC1=O	·	·	–	25	–
COC(=O)N(C)C[C@@H]1OCc2cn(nn2)CCCC(=O)N([C@H](C)CO)C[C@H]1C	·	·	–	–	–
Cc1ccc(NC(=O)c2cc(=O)[nH]c3ccc(S(=O)(=O)N4CCOCC4)cc23)cc1	–	–	–	–	–
COc1ccc(C(=O)NCc2nc(C)c(C)s2)cc1OC1CCN(C(C)C)CC1	–	–	–	15	–
CCCN1C[C@@H](C)[C@H](OC)CN(C)C(=O)c2ccc(NC(=O)Nc3cccc(F)c3)cc2OC[C@@H]1C	·	·	–	17.7	–
COc1ccc(NC(=O)c2cccnc2N2CCCC2)cc1	–	–	–	18.8	–
CS(=O)(=O)Nc1ccccc1C(=O)NCc1ccccc1Cl	–	–	–	–	–
Clc1ccc(SCc2cn3ccccc3n2)cc1	–	–	–	58	–
C[C@@H]1CCCCO[C@H](CN(C)S(=O)(=O)c2ccc(Cl)cc2)[C@H](C)CN([C@@H](C)CO)C(=O)c2cc(N(C)C)ccc2O1	·	·	–	21	–
CCC(=O)N[C@@H]1CC[C@H](CC(=O)OC)O[C@@H]1CO	·	·	–	–	–
C[N+]1(CC(O)COCC2COc3ccccc3O2)CCOCC1 (stereo not drawn)	–	–	–	–	104
C[N+](C)(C)CCN1CCc2ccccc21	·	·	–	22	·
N#C/C(=C\c1ccc(C(=O)O)cc1)c1nc2sc3c(c2c(=O)[nH]1)CCCC3	–	·	–	20	–
C[C@@H]1CCCCO[C@H](CN(C)CC2CCCCC2)[C@H](C)CN([C@H](C)CO)C(=O)c2cc(NC(=O)Cc3ccccc3)ccc2O1	·	·	–	–	–
C[C@H]1CN([C@@H](C)CO)C(=O)Cc2cc(NC(=O)CCCCCC(=O)Nc3ccccc3N)ccc2O[C@H]1CN(C)S(=O)(=O)c1cn(C)cn1	·	·	–	·	–
C[C@@H]1CN([C@@H](C)CO)C(=O)c2cc(NS(=O)(=O)c3ccc(Cl)cc3)ccc2O[C@@H](C)CCCCO[C@H]1CN(C)Cc1ccc2c(c1)OCO2	·	·	–	–	–
CC1=Nc2ccc(C)cc2/C1=C/c1c(N)n2nc(CC(=O)N3CCOCC3)sc2nc1=O	–	–	–	–	–
C[C@H]1CN([C@@H](C)CO)C(=O)c2cccc(NC(=O)NC3CCCCC3)c2O[C@@H]1CN(C)S(=O)(=O)c1ccccc1	·	·	–	–	–
CO[C@@H]1CN(C)C(=O)c2ccc(NC(=O)c3ccc4c(c3)OCO4)cc2OC[C@H](C)N(CCC(F)(F)F)C[C@H]1C	·	·	–	16	–
Cc1ccccc1-c1ccc2c(c1)O[C@@H](CN(C)C(=O)Nc1ccc(F)cc1)[C@@H](C)CN([C@@H](C)CO)S2(=O)=O	·	·	–	19	–
CC(NC(=O)c1ccc(C(C)(C)C)cc1)C(c1cccs1)N1CCOCC1 (stereo not drawn)	–	–	–	–	–
SMILES	PDI inh	HDAC3 inh	ERp5 block	SIRT5 block	ERAP1 HTS inh
C[C@@H]1CCCCO[C@@H](CN(C)C(=O)NC2CCCCC2)[C@H](C)CN([C@@H](C)CO)C(=O)c2cc(NC(=O)c3ccncc3)ccc2O1	·	·	–	–	–
Cc1c(NS(=O)(=O)c2cccc(C(=O)NCc3ccccc3Cl)c2)c(=O)n(-c2ccccc2)n1C	–	·	–	16.0	–
C/C=C/c1ccc2c(c1)O[C@@H](CN(C)Cc1ccc(F)cc1)[C@H](C)CN([C@H](C)CO)S2(=O)=O	·	·	–	16	–
Cc1ccc(S(=O)(=O)N(C)C[C@@H]2OCCCC[C@H](C)Oc3ccc(NS(=O)(=O)c4ccc(Cl)cc4)cc3C(=O)N([C@@H](C)CO)C[C@H]2C)cc1	·	·	–	22	–
CCCc1c(C)nc(N2CCN(c3ccc(F)cc3)CC2)[nH]c1=O	–	–	–	21.5	–
COc1ccccc1N1CCN(C(C)C(=O)N2CC(C)OC(C)C2)CC1 (stereo not drawn)	–	–	–	20	–
CCCNC(=O)C[C@@H]1CC[C@H]2[C@@H](COC[C@@H](O)CN2CC2CCCCC2)O1	·	·	–	–	–
COCC(=O)N1C[C@@H](C)[C@@H](OC)CN(C)C(=O)c2cc(NC(=O)c3ccccc3)ccc2OC[C@@H]1C	·	·	–	·	–
COc1ccc(CNC(=O)C[C@@H]2CC[C@H](NC(=O)Nc3ccc4c(c3)OCO4)[C@@H](CO)O2)cc1	·	·	–	–	–
Cn1c(N)c(C(=O)CSc2nnc(C3CC3)n2N)c(=O)n(C)c1=O	–	–	–	19	–
CCc1nnc(NC(=O)CSc2sc3c(O)cc(=O)[nH]c3c2C#N)s1	–	–	–	28.8	–
C/C=C/c1ccc([C@@H]2[C@@H](CO)N(S(C)(=O)=O)C23CN(C(=O)CC)C3)cc1	·	·	–	–	–
CC1=Nc2ccc(C)cc2/C1=C/c1c(N)n2c(S(=O)(=O)C(C)C)nsc2nc1=O	–	·	–	19.3	–
Cc1c(NS(=O)(=O)c2ccc(N=NN(C)C)cc2)c(=O)n(-c2ccccc2)n1C	–	–	–	17.7	–
Cc1ccc(S(=O)(=O)N2CCC(=O)N([C@H](COCc3cccc(Cl)c3)Cc3ccccc3)CC2)cc1	·	·	–	40	·
Nc1nnc(SCC(=O)Nc2ccc(Cl)c(C(=O)O)c2)s1	–	–	–	16.9	–
CCCCNC(=NCc1cccc(C(F)(F)F)c1)Nc1ccccc1	–	–	–	19.8	–
